# Several values for one entry are separate records, joined by “and”; a condition that tells them apart may be missing. Equal values may be shown once. The panel holds about 79,000 compounds, 15% with a hit somewhere; the sample as a whole holds those more often. Unmarked numbers belong to inactive results. Activity calls are given as the source filed them. Cut-off read from the data, not from the text of the source: active = growth inhibition above about 70%; inactive = the rest.
# What was measured:
# [1] = NCI Yeast Anticancer Drug Screen. Data for the rad50 strain (AID 155);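 note: 0% = growth of vehicle-only cultures of the same strain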; details: S. cerevisiae rad50 strain growth inhibition, stronger effect = higher value; at 50.0 µM unless noted
# Summary of the method: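 Readout: growth inhibition relative to vehicle-treated cultures. Compound exposure was carried out in a genetically defined yeast strain deficient in DNA damage repair.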
# [2] = NCI Yeast Anticancer Drug Screen. Data for the mec2-1 strain (AID 157); details: S. cerevisiae mec2-1 strain, stronger effect = higher value; at 50.0 µM unless noted
# Summary of the method: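 Growth inhibition is read against vehicle-treated controls after compound exposure of the mec2-1 yeast strain, which is defective in DNA damage repair or cell cycle control.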
# [3] = NCI Yeast Anticancer Drug Screen. Data for the sgs1 mgt1 strain (AID 161);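 note: 0% = growth of cultures given vehicle only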; details: S. cerevisiae sgs1 mgt1 strain, stronger effect = higher value; at 50.0 µM unless noted
# Summary of the method: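 This yeast growth screen uses a strain with defined DNA-repair lesions; compound-treated growth is compared with vehicle-treated growth.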
# [4] = NCI Yeast Anticancer Drug Screen. Data for the cln2 rad14 strain (AID 165);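 note: 0% = growth equal to vehicle treated cultures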; details: S. cerevisiae cln2 rad14 strain, stronger effect = higher value; at 50.0 µM unless noted
# Summary of the method: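 Growth inhibition, relative to vehicle-treated controls, is the read-out. The test organism is a yeast strain with defined genetic alterations, cln2 rad14.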
# [5] = NCI Yeast Anticancer Drug Screen. Data for the bub3 strain (AID 167); details: S. cerevisiae bub3 mutant strain, stronger effect = higher value; at 50.0 µM unless noted
# Summary of the method: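 Readout: yeast growth inhibition, expressed relative to vehicle-only wells. The test organism is a mutant strain from a panel with lesions in DNA repair or checkpoint genes.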
# [6] = NCI Yeast Anticancer Drug Screen. Data for the mlh1 rad18 strain (AID 175); details: S. cerevisiae mlh1 rad18 strain growth inhibition, stronger effect = higher value; at 50.0 µM unless noted
# Summary of the method: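 Cells of a genetically altered yeast strain, deficient in DNA damage repair, were treated with compound. Their growth was then compared with that of vehicle-treated cultures to give inhibition.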
SMILES,growth inhibition [1],growth inhibition [2],growth inhibition [3],growth inhibition [4],growth inhibition [5],growth inhibition [6]
CC(C)NC(=O)c1ccc(Cl)cc1Cl,26.9%,27.9%,15.6%,10.9%,3.7%,12%
COc1ccc(/C=N/NS(=O)(=O)c2ccc(NC(C)=O)cc2)cc1,-15.2%,-30.1%,16.4%,22.8%,-21.8%,-9.15%
CC(C)CC(NC=O)C(=O)O (stereo unspecified),11.2%,1.85%,-0.4%,9.45%,-0.3%,8.35%
O=[N+]([O-])c1ccc(S(=O)(=O)O)cc1,43.6%,25.1%,37.5%,-22.7%,9.65%,43.1%
Cc1cc(N(CCC#N)CCC#N)ccc1/C=N/NC(=O)c1ccccc1,6.1%,-2.35%,-10.1%,6.3%,5.95%,-47.5%
CC(=O)Nc1c(N)c2ccccc2c2ccccc12,-4.2%,-13.9%,-22.7%,1.75%,-4.5%,-12.2%
Cc1ccc(SCC(O)=C2C(=O)CCCC2=O)cc1,-11.4%,-12.3%,15.1%,-0.45%,-2.25%,-7.45%
CC(=O)OC(CCC1CO1)OC(C)=O (stereo unspecified),0.65%,11.6%,-0.2%,-7.65%,15.2%,-0.1%
CN1CCN(C(=S)N(C)C(=O)c2ccco2)CC1,-37.8%,-36.9%,-48.9%,-8.85%,-44.4%,-40.1%
CC1(C)Oc2nc[nH]c(=O)c2C1c1ccccc1 (stereo unspecified),2.55%,-4.5%,-0.4%,-20.1%,-19.4%,5.35%
COC(=O)C(=O)C(C(=O)OC)C(=O)C(=O)Nc1ccccc1C(N)=O (stereo unspecified),-33.5%,-7.55%,-25.6%,-10.2%,-27.9%,-21.2%
CC1(C)CCC2=C(O1)C(=O)c1ccccc1C2=O,13.8%,-3.45%,29.6%,3.35%,35.8%,18%
CC(C)OC(=O)c1ccc(CCC2=CC(=O)C(Br)=CC2=O)cc1,50.7%,62.4%,65.5%,56%,51%,90% (active)
COc1ccc(C(=O)NNC(=O)c2cccc3ccccc23)cc1,21.8%,-9.75%,9.7%,5.8%,16.6%,-3.6%
CCNc1cc(Cl)c(C(=O)O)cc1[N+](=O)[O-],-8.8%,20.9%,15.3%,-22.7%,-8.75%,-8.65%
Cn1c2c(c(=O)c3cc(O)ccc31)CC(O)C(C)(C)O2 (stereo unspecified),-8.9%,-10.8%,-11.7%,-11%,8.8%,-2.7%
O=C(O)C1=Cc2ccccc2OC1,2.7%,-19.9%,-5.55%,-27.2%,-28.6%,-4.7%
COc1ccc(C2=C(N)c3ncccc3C2=O)cc1,5.55%,-5.05%,7.4%,4.65%,19.9%,-70.3%
N#C/C=C\c1ccc(-c2cc(C(F)(F)F)cc(C(F)(F)F)c2)o1,-49%,-22.6%,-42.5%,3.65%,10.8%,-57.5%
CC(=O)Nc1ccc(CCCc2ccc([N+](=O)[O-])cc2)cc1,3.15%,3.35%,-10.9%,-70.2%,1.6%,0%
COc1ccc(-c2oc(=O)c3ccccc3c2-c2ccccc2)cc1,7.25%,4.65%,5.35%,9.4%,2.6%,6.4%

SMILES,growth inhibition [1],growth inhibition [2],growth inhibition [3],growth inhibition [4],growth inhibition [5],growth inhibition [6]
O=S(=O)(O)c1cc(Nc2ccnc3ccccc23)c2c(S(=O)(=O)O)cc(S(=O)(=O)O)cc2c1,15.1%,24.3%,4.25%,12.2%,10.2%,19.8%
O=c1[nH][nH]c(=O)c2c([N+](=O)[O-])cccc12,-17.6%,-8.6%,-3.8%,-37.5%,0.35%,-0.35%
CC(=O)Nc1ccc(S(=O)(=O)N/N=C(/C)c2ccccc2)cc1,-8.8%,-31.8%,1.05%,1.55%,-23.4%,-23.6%
CN(C)c1ccc(C(=O)Cc2ccc3ccccc3n2)cc1,98.7% (active),99.2% (active),99.1% (active),98.2% (active),98.9% (active),98.9% (active)
CCCCOC(=O)NC(Nc1ccc(S(N)(=O)=O)cc1)(C(F)(F)F)C(F)(F)F,5.95%,7.9%,2.95%,-1.4%,12.1%,18.3%
Oc1cccc2c1CCCC2,-1.25%,-12.2%,-37%,-16.4%,-1.85%,-3.9%
OC1COC(OCc2ccccc2)C(O)C1O (stereo unspecified),-16.4% and -2.85%,-25.7% and -19.6%,-18.1% and -11.5%,-18.2% and -46.3%,2.25% and 6%,-3.4% and -12.2%
C=CCOCn1cnc2c(N)ncnc21,-35.9%,-59.9%,-24.1%,-0.6%,-11.3%,-36%
Nc1nc2cc3nc(N)c(N)nc3cc2nc1N,-6.4%,14.7%,13.1%,34.9%,13.2%,15.1%
CCOC(=O)c1ccc(NCc2ccc(CNc3ccc(C(=O)OCC)cc3)cc2)cc1,-35.4%,-18.2%,-36.2%,-11.8%,-21.4%,-27%
O=C1C(=O)c2ccccc2C(O)=C1CN1CCOCC1,31.6%,32.1%,14.4%,4.65%,28%,8.85%
O=C(CSc1nc(-c2ccccc2)c(-c2ccccc2)[nH]1)N/N=C/c1ccc(O)cc1,-8.15%,-3.2%,-12.2%,-21.9%,5.6%,-25.6%
COc1ccc(/C=C2\CN(CCCC(=O)O)C(=O)C2=O)cc1,3.6%,-7.5%,0%,-6.45%,4.1%,-16.7%
Cc1noc(NC(=O)Nc2ccccc2F)c1C#N,-24.3%,-10.4%,-33.1%,26.9%,-15.9%,-2.25%
CN(C)c1ccc(/C=C/C(=O)N[C@@H]2C(=O)N3[C@@H]2SC(C)(C)[C@@H]3C(=O)O)cc1,-10.3%,-10.8%,-11.9%,6.35%,-12.8%,12.8%
C#CC(=O)CCC,26.6%,-5.8%,-4.7%,-1.1%,32.5%,15.6%
CCCCCCC1OCC(CC)([N+](=O)[O-])CO1 (stereo unspecified),-13.8%,-9.6%,1.15%,-39.8%,-23.6%,-12.9%
CN(C)C(n1cc2c(c1)-c1ccc(Cl)cc1C(c1ccccc1F)=NC2)n1cc2c(c1)-c1ccc(Cl)cc1C(c1ccccc1F)=NC2,11.8%,-8.8%,1%,7.8%,-7.55%,-22.9%
CCCCOC(=O)CC(O)C(=O)OCCCC (stereo unspecified),39.1%,-4.45%,-17.5%,-61.2%,-29.9%,-11%
CC(C)CCCC(C)C1CCC2C3CC=C4CC(OC(=O)Nc5ccc(S(=O)(=O)NC6CCCCC6)cc5)CCC4(C)C3CCC12C (stereo unspecified),-1.85%,-4.35%,12.7%,-38.1%,-12.4%,8.25%
